NADH coupling: inhibitors of enzymes used to reach an NAD/NADH endpoint; coupled PK/LDH NADH assays, four targets; IC50, µM (series often up to 10 µM); 65,000 compounds, 0.02% hits; AID 774;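 active means single-dose screening hits from any of four coupled enzyme assays that gave an IC50 when retested across doses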;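 further: the DPM-DC format reads NADH fluorescence rather than 340 nm absorbance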
MK inhibit: S. pneumoniae mevalonate kinase inhibition. 65,000 compounds, 0.48% hits. purified MK, PK/LDH-coupled NADH absorbance 340 nm. inhibition, % at 10 µM;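 active means ranked among the strongest by inhibition in the single 10 µM screen, a fixed top-ranked set picked for dose follow-up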
Spn PMK inh: S. pneumoniae PMK inhibition. purified PMK, PK/LDH-coupled NADH absorbance 340 nm. 65,000 compounds, 0.49% hits. AID 539. inhibition, % at 10 µM;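 active means top-ranked compounds by inhibition in the single 10 µM screen, taking a fixed number of the strongest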
Autofluor 339: intrinsic fluorescence of library compounds, ex339/em460 – biochemical, MLSMR library, data from DPM-DC assay, artefact control, profiling panel. compound autofluorescence, ex339/em460 nm, NADH buffer; active compounds read high; 1 = no-compound wells, NADH background. fluorescence fold increase at 10 µM. 65,000 compounds, 5.5% hits. AID 709;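 active means at 10 µM, mean starting fluorescence two-fold or more over control wells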;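 further: signal is the first read of a kinetic run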
Spn DPM-DC inh: inhibitors of Streptococcus pneumoniae diphosphomevalonate decarboxylase. purified DPM-DC, PK/LDH coupled NADH fluorescence. 65,000 compounds, 0.49% hits. calls only at 10 µM;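 active means the 320 compounds with the highest percent inhibition in the single-dose primary screen, excluding strongly autofluorescent ones, cut at about 32% in these data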;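 further: kinetic rate of NADH fluorescence loss reporting ADP formed by the decarboxylase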
Abs 340nm: compounds absorbing at 340 nm | compound absorbance at 340 nm, fold over control | fold change at 10 µM | 65,000 tested, under 10 active | AID 708;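 active means at 10 µM dose, initial 340 nm absorbance at least 2 fold that of control wells; inactive means change under 2 fold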;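 further: initial absorbance extrapolated from kinetic A340 decline of NADH oxidation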
Hits are given with their value; n = inactive; x = not tested or not shown; + = active, no number. This is a sample that favours compounds with a hit; in the whole collection about 6.8% have one here.

SMILES | NADH coupling | MK inhibit | Spn PMK inh | Autofluor 339 | Spn DPM-DC inh | Abs 340nm
Cc1ccc(S(=O)(=O)n2nc(-c3ccc(Cl)cc3)nc2NCc2ccco2)cc1 | n | n | n | n | n | n
Cc1cc2n(n1)C(c1ccc(N(C)C)cc1)Nc1ccccc1-2 (stereo not given) | n | n | n | 3.71 | x | n
CCOC(=O)c1sc2nc(N3CCCC3)c3c(c2c1N)CC(C)(C)OC3 | n | n | n | 3 | x | n
Nc1c(S(=O)(=O)c2ccccc2)c2nc3ccccc3nc2n1Cc1ccco1 | n | n | n | 2.2 | x | n
COc1ccc(Cl)cc1Nc1nc(N2CCCC2)nc(N2CCCC2)n1 | n | n | n | n | n | n
CCCS(=O)(=O)N1CCCC(C(=O)NCCN(C)Cc2ccccc2)C1 (stereo not given) | n | n | n | n | n | n
CC1CCC(NC(=O)c2cc3c(s2)CS(=O)(=O)C3)CC1 (stereo not given) | n | n | n | n | n | n
COc1ccccc1CNC(=O)c1cnc2ccccn2c1=O | n | n | n | n | n | n
Cc1cccc(S(=O)(=O)c2c(N)n(/N=C/c3ccco3)c3nc4ccccc4nc23)c1 | n | n | n | 3.1 | n | n
Cc1cc(NC(=O)c2cc3nc4c(c(C(F)(F)F)n3n2)CCc2ccccc2-4)no1 | n | n | n | 2.2 | x | n
Nc1nc(C2CC2)c(Sc2sc(N)nc2C2CC2)s1 | n | n | n | n | n | n
COCCCn1c2nc3ccccc3nc2c2c(=O)n(Cc3ccccc3Cl)cnc21 | n | n | n | 2.9 | n | n
CN(Cc1c(O)ccc2c1oc(=O)c1ccccc12)C1CCCCC1 | 8.83µM | 50.0 | n | n | n | n
CCN1C(=O)c2cccc3c(S(=O)(=O)Nc4ccccc4OC)ccc1c23 | n | n | n | n | n | n
CCOC(=O)N1CCN(C(=O)Cn2nc(-c3ccc(Cl)cc3)ccc2=O)CC1 | n | n | 25 | n | n | n
O=C(NCCCN1CCOCC1)c1c(O)c2ccccc2[nH]c1=O | n | n | n | n | n | n
COc1ccc(C)cc1NC(=O)c1cnc2scc(C)n2c1=O | n | n | n | 2.12 | x | n
COc1ccccc1N=c1oc2cc(O)ccc2cc1C(=O)NCC1CCCO1 (stereo not given) | n | n | n | 2.9 | n | n
O=C(CCn1c(=O)sc2ccccc21)NCCN1CCOCC1 | n | n | n | n | n | n
c1ccc2c(c1)OCC(c1nnc3sc(-c4ccc5c(c4)OCO5)nn13)O2 (stereo not given) | n | n | n | 2.57 | n | n
COC(=O)c1cc(NCc2cccs2)ccc1N1CCOCC1 | n | n | n | n | n | n
CCn1c(SCC(=O)Nc2cccc(C(C)=O)c2)nnc1C(C)C | n | n | n | n | + | n
Cc1ccc(CSC2=Nc3ccccc3C3=NC(CC(=O)NCc4ccco4)C(=O)N23)cc1 (stereo not given) | n | n | n | n | n | n
CCOC(=O)c1[nH]c2ccc(OC)cc2c1NC(=O)OC | n | n | n | 3.63 | x | n
CCc1nnc(NC(=O)CSc2nnc(COc3ccccc3)n2Cc2ccccc2)s1 | n | n | n | n | + | n
SMILES | NADH coupling | MK inhibit | Spn PMK inh | Autofluor 339 | Spn DPM-DC inh | Abs 340nm
CCCn1c(C)nc2c(c1=O)c1nc3ccccc3nc1n2CCc1ccccc1 | n | n | n | 3.08 | x | n
COc1ccccc1-c1c(C)oc2c(CN3CCN(CCO)CC3)c(O)ccc2c1=O | n | n | n | 3.9 | x | n
Brc1ccccc1-c1nnc2sc(-c3ccc4c(c3)OCCO4)nn12 | n | n | n | 2.03 | n | n
Cc1cc(C)n2c(SCC(=O)N(C)C3CCS(=O)(=O)C3)nnc2n1 (stereo not given) | n | n | 25 | n | n | n
O=C(CN1CCN(c2ccccn2)CC1)Nc1cc(C(F)(F)F)ccc1Cl | n | n | n | n | n | n
COc1ccc(CCNc2oc(Cc3ccccc3)nc2C#N)cc1OC | n | n | n | n | n | n
CC1(C)Cc2c(C#N)c(NCC3CCCO3)nc(-c3ccco3)c2CO1 (stereo not given) | n | n | n | 2.33 | x | n
COc1cc(N2CCOCC2)ncn1 | n | n | n | n | n | n
CCN(CC)CCCNC(=O)c1cc2c(-c3ccc(Cl)cc3)nn(C)c2s1 | n | n | n | 2.14 | x | n
CCOc1cc(C2Nc3ccccc3C(=O)N2c2ccccc2OC)ccc1O (stereo not given) | n | n | n | 2.5 | x | n
COCCCNC(=O)c1ccc(N2CCCC2)c(NS(=O)(=O)c2ccc(C)cc2)c1 | n | n | 25.0 | n | n | n
Cc1ccc(S(=O)(=O)C(C#N)c2nc3ccccc3nc2N2CCCC2)cc1 (stereo not given) | n | n | n | 3.8 | x | n
O=C(Nc1ccc(Nc2ccccc2)cc1)c1ccco1 | n | n | n | n | n | n
COc1ccc(-c2cc3nc(C)c(CCC(=O)N4CCCCC4)c(C)n3n2)c(OC)c1 | n | n | 40 | n | n | n
CCCCOc1ccc(C(=O)OC(C)CN(C)C)cc1 (stereo not given) | n | n | n | 5 | x | n
CCOC(=O)c1cc(-c2ccc3c(c2)OCCO3)nc2c1c(C)nn2CCC#N | n | n | n | 4.9 | x | n
N=c1n(CCN2CCOCC2)c2ccccc2n1Cc1ccccc1Br | n | n | n | n | n | n
CC(=O)CCc1c(C)c2cc(C)ccc2[nH]c1=O | n | n | n | n | n | n
Cc1cc(Nc2ccccc2)n(CCOC(=O)COc2ccccc2)n1 | n | n | n | n | n | n
Cn1c(=O)[nH]c(=O)c2c1nc(NC1CCCCC1)n2Cc1ccccc1 | n | n | n | 2.53 | + | n
CSCCC(C(=O)Nc1ccc2c(c1)OCO2)N1C(=O)c2ccccc2C1=O (stereo not given) | n | n | n | n | n | n
CCn1c(CSc2nc3ccccc3s2)nc2ccccc21 | n | n | n | n | n | n
O=C(CN1CCN(C2CCCCC2)CC1)NCCC1=CCCCC1 | n | 61 | n | n | n | n
Cc1ccc2cccc(OCC(=O)NCc3ccco3)c2n1 | n | n | n | n | n | n
CCCCCn1c(=NC(C)=O)c(C#N)cc2c(=O)n3cccc(C)c3nc21 | n | n | n | 3.6 | x | n
COc1cc(C)c(S(=O)(=O)NCc2cccs2)cc1C | n | n | n | n | n | n
Cc1ccc(N2CCN(c3cc(C)nc4nc(C)nn34)CC2)c(C)c1 | n | n | n | n | n | n
Cc1cccc(C)c1NC(=O)C(c1ccccc1)N1CCC2(CC1)OCCO2 (stereo not given) | n | n | n | n | n | n
CCN(CC)c1cc(C)c2cc(NC(=O)CNC(C)=O)ccc2n1 | n | n | n | 2.2 | x | n
COc1ccccc1OCCC(=O)OCC(=O)Nc1ncc(Cl)cc1Cl | n | n | n | n | n | n
